Results on five compounds are retold here after PubChem BioAssay.

Active and inactive are the calls of the source.

Assay [1] in a line: small molecules captured by biotinylated probe aFSTL3 – biochemical, small-molecule microarray, fluorescence 635/667, stem cell growth factor project, primary screen (AID 1064).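 Also: measures binding of the biotinylated anti-FSTL3 antibody to printed compounds.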 The following applies: higher = more signal.
The nature of assay [2]: binders from COS7 lysate, DM2A8 probe, primary screen, torsin A project, cell lysate, small-molecule microarray, fluorescence 635/667 (AID 1065). As to conditions: higher = more signal, COS7 lysate expressing mutant human TOR1A.
Assay [3] in a line: small molecules captured by biotinylated probe aFGF2 – biochemical, small-molecule microarray, fluorescence 635/667, stem cell growth factor project, primary screen (AID 1067).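 Also: measures binding of biotinylated aFGF2 protein to printed compounds on slides; z-score merges feature fluorescence and signal-to-noise across triplicate slides.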 As to conditions: higher = more signal.
Assay [4] is described as follows: small molecules captured by biotinylated probe aFGF10 – biochemical, small-molecule microarray, fluorescence 635/667, stem cell growth factor project, primary screen (AID 1071).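 Also: score merges 667 nm spot intensity and signal to noise from triplicate slides.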 As to conditions: higher = more signal.
The target of assay [5] is Neurogenic locus notch homolog protein 2 (Homo sapiens) (UniProt Q04721). Kind of assay: small molecules binding Notch2 protein – biochemical, small-molecule microarray, 635 nm fluorescence, stem cell growth factors, primary screen (AID 1073). The following applies: higher = more signal.
Assay [6] addresses Pro-neuregulin-1, membrane-bound isoform (Homo sapiens) (UniProt Q02297). In words: small molecules binding neuregulin-1 protein – biochemical, small-molecule microarray, fluorescence 635/667, psychiatric disease protein project, primary screen (AID 1075).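 Also: score combines 667 nm spot fluorescence with signal to noise.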 As to conditions: NRG1 binding, 635 nm fluorescence, higher = more signal.
Assay [7] deals with Neuregulin-1 EGF-like domain. Kind of assay: small molecules binding NRG1 EGF domain – biochemical, small-molecule microarray, 635 nm fluorescence, primary screen (AID 1081).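 Also: binding of the protein to compounds printed on small-molecule microarray slides.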 The following applies: higher = more signal.
A short description of assay [8]: FRG1 expression reporter modulators in myotubes – cell-based, C2C12 myotubes, firefly/Renilla luciferase, luminescence, FRG1 inhibition for FSHD, primary screen (AID 1084). The following applies: FRG1 promoter luciferase, higher = more signal, called active from +8 up or from −8 down.
Assay [9] can be described thus: small molecules captured by biotinylated probe aFST – biochemical, small-molecule microarray, fluorescence 635/667, stem cell growth factor project, primary screen (AID 1086).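 Also: score merges 667 nm fluorescence with signal-to-noise of each printed compound spot.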 As to conditions: higher = more signal.
The nature of assay [10]: binders of probe aHhip on microarray, primary screen, stem cell growth factor project, biochemical, small-molecule microarray, fluorescence 635/667 (AID 1087).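 Also: score merges spot fluorescence at 667nm with spot signal to noise ratio.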 The following applies: higher = more signal.
For assay [11], the system named is PRMT1 (protein arginine N-methyltransferase 1). In words: small molecules binding arginine methyltransferase PRMT1 – biochemical, small-molecule microarray, 635 nm fluorescence, primary screen (AID 1088).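 Also: binding of Prmt1 protein to compounds spotted on small-molecule microarray slides.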 As to conditions: higher = more signal.
The nature of assay [12]: growth effects on S. cerevisiae YJM789 – YJM789 clinical isolate, OD600, 24 h, basal, primary screen (AID 1089).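 Also: growth of clinical yeast isolate S. cerevisiae YJM 789 seeded 1000 cells per well; test concentration not given here.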 As to conditions: higher = more signal, called active from +8 up or from −8 down.
Assay [13] in a line: S. pombe growth modifiers, basal conditions – strain 972, OD600, 24 h, no modulator, primary screen (AID 1090).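 Also: basal condition with compound alone and no growth modifier present; test concentration not given here.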 The following applies: S. pombe 972 growth, higher = more signal, called active from +8 up or from −8 down.
Assay [14] is described as follows: budding yeast growth modifiers under rapamycin – strain BY4716, OD600, 96 h, primary screen (AID 1091). Also: test concentration not given here. The following applies: S. cerevisiae BY4716 + rapamycin, higher = more signal, called active from +8 up or from −8 down.
For assay [15], the target named is Torsin-1A-interacting protein 2 (Homo sapiens) (UniProt Q8NFQ8). In words: small molecules binding lysate-expressed LULL1 – cell lysate, human LULL1 lysate, 635/667 nm fluorescence, primary screen (AID 1092).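 Also: probe is lysate of COS7 cells overexpressing human LULL1; score merges per-feature 667 nm fluorescence with signal-to-noise.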 As to conditions: small-molecule microarray, hLULL1 lysate binding, 635 nm fluorescence; higher = more signal.
A short description of assay [16]: optical density change of DRC41 E. coli – strain DRC41, OD650, 24 h, E. coli filamentation project, primary screen (AID 1093).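 Also: MC1000 strain lacking acrAB efflux and sulA so SOS filamentation is blocked; test concentration not given here.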 The following applies: E. coli DRC41 growth, higher = more signal, called active from +8 up or from −8 down.
A short description of assay [17]: probe aLefty2 binding to arrayed compounds – biochemical, biotinylated probe, 635/667 nm fluorescence, primary screen (AID 1094).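 Also: score merges spot fluorescence near 667 nm with spot signal-to-noise ratio.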 As to conditions: small-molecule microarray, higher = more signal.
Assay [18] has as its system Noggin (protein binding on small-molecule microarray). In words: small molecules binding Noggin protein – biochemical, 635/667 nm fluorescence, primary screen (AID 1095).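 Also: score merges 667 nm feature fluorescence with signal to noise over triplicate slides.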 As to conditions: 635 nm fluorescence, higher = more signal.
The target of assay [19] is Neurogenic locus notch homolog protein 3 (Homo sapiens) (UniProt Q9UM47). In words: small molecules binding NOTCH3 protein – biochemical, 635/667 nm fluorescence, primary screen (AID 1096). The following applies: small-molecule microarray, 635 nm fluorescence, higher = more signal.
A short description of assay [20]: probe aEGFR binding to arrayed compounds – biochemical, biotinylated probe, 635/667 nm fluorescence, primary screen (AID 1097).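 Also: probe is a biotinylated anti-EGFR antibody binding compounds printed on slides; score combines fluorescence near 667 nm and signal to noise of each spot.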 As to conditions: small-molecule microarray, higher = more signal.

Neurogenic locus notch homolog protein 2 (Homo sapiens), sequence (Q04721 whole entry, looked up, canonical isoform): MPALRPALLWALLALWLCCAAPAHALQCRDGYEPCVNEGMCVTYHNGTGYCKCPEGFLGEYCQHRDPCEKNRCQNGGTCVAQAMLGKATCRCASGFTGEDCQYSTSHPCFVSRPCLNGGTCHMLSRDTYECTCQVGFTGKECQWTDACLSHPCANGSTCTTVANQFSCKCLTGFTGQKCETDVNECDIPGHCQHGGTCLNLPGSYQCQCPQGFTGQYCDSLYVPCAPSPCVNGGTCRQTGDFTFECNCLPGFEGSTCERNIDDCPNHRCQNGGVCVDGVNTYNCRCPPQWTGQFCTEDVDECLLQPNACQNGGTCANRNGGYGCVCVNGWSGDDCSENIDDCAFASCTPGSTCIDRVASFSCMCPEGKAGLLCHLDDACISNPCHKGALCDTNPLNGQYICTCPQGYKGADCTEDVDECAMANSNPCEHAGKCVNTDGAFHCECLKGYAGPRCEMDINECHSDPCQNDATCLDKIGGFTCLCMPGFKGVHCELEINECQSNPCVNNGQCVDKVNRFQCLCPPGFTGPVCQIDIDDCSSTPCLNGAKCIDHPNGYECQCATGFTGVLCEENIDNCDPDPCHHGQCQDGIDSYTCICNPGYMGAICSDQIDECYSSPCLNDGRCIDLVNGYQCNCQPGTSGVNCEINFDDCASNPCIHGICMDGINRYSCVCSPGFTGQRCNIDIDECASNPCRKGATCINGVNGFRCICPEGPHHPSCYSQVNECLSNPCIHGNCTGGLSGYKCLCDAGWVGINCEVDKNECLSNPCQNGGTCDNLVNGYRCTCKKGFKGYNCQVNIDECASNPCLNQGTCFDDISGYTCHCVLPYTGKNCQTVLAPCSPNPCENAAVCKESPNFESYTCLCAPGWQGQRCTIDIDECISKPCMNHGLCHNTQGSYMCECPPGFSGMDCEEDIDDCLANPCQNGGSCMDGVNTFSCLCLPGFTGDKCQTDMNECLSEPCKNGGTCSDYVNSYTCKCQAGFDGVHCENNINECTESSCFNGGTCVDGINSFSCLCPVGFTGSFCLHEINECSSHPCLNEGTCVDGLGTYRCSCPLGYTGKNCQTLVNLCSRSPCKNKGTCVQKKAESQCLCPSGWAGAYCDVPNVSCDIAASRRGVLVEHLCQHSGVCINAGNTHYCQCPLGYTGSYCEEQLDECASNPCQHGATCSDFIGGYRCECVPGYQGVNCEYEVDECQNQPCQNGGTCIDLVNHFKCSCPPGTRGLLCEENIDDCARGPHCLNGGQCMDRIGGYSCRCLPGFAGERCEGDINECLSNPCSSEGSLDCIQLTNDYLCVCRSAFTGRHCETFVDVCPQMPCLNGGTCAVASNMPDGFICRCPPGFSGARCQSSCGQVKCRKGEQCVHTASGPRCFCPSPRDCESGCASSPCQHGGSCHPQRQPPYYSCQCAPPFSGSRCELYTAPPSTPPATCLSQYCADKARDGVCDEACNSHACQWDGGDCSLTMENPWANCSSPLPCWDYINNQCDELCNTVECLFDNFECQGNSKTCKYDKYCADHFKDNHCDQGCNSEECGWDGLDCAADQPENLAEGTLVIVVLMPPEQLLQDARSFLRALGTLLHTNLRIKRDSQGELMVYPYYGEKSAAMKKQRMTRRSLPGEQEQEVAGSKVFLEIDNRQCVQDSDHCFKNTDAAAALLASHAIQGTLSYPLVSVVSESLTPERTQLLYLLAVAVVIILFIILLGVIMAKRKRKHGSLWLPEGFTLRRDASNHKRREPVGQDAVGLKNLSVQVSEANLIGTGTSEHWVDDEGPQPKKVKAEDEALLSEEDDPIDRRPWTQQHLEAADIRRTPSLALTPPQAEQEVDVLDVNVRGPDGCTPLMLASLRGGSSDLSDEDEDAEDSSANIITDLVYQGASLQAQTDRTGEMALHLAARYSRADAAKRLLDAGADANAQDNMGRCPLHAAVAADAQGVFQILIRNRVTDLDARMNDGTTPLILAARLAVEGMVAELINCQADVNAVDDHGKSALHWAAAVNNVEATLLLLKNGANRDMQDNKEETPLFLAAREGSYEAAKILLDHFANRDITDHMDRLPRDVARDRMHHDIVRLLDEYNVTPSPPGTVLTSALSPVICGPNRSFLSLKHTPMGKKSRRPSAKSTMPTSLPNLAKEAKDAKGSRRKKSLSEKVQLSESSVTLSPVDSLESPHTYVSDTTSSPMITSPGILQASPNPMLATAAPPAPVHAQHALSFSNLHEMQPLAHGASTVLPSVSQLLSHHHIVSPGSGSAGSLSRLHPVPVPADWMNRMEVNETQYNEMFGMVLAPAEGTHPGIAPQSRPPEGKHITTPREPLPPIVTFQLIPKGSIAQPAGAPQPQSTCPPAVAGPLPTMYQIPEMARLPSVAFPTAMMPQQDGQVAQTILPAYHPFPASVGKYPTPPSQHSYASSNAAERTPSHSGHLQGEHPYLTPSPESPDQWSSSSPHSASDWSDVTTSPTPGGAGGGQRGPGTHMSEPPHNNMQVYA
Neurogenic locus notch homolog protein 3 (Homo sapiens), sequence (Q9UM47 whole entry, looked up): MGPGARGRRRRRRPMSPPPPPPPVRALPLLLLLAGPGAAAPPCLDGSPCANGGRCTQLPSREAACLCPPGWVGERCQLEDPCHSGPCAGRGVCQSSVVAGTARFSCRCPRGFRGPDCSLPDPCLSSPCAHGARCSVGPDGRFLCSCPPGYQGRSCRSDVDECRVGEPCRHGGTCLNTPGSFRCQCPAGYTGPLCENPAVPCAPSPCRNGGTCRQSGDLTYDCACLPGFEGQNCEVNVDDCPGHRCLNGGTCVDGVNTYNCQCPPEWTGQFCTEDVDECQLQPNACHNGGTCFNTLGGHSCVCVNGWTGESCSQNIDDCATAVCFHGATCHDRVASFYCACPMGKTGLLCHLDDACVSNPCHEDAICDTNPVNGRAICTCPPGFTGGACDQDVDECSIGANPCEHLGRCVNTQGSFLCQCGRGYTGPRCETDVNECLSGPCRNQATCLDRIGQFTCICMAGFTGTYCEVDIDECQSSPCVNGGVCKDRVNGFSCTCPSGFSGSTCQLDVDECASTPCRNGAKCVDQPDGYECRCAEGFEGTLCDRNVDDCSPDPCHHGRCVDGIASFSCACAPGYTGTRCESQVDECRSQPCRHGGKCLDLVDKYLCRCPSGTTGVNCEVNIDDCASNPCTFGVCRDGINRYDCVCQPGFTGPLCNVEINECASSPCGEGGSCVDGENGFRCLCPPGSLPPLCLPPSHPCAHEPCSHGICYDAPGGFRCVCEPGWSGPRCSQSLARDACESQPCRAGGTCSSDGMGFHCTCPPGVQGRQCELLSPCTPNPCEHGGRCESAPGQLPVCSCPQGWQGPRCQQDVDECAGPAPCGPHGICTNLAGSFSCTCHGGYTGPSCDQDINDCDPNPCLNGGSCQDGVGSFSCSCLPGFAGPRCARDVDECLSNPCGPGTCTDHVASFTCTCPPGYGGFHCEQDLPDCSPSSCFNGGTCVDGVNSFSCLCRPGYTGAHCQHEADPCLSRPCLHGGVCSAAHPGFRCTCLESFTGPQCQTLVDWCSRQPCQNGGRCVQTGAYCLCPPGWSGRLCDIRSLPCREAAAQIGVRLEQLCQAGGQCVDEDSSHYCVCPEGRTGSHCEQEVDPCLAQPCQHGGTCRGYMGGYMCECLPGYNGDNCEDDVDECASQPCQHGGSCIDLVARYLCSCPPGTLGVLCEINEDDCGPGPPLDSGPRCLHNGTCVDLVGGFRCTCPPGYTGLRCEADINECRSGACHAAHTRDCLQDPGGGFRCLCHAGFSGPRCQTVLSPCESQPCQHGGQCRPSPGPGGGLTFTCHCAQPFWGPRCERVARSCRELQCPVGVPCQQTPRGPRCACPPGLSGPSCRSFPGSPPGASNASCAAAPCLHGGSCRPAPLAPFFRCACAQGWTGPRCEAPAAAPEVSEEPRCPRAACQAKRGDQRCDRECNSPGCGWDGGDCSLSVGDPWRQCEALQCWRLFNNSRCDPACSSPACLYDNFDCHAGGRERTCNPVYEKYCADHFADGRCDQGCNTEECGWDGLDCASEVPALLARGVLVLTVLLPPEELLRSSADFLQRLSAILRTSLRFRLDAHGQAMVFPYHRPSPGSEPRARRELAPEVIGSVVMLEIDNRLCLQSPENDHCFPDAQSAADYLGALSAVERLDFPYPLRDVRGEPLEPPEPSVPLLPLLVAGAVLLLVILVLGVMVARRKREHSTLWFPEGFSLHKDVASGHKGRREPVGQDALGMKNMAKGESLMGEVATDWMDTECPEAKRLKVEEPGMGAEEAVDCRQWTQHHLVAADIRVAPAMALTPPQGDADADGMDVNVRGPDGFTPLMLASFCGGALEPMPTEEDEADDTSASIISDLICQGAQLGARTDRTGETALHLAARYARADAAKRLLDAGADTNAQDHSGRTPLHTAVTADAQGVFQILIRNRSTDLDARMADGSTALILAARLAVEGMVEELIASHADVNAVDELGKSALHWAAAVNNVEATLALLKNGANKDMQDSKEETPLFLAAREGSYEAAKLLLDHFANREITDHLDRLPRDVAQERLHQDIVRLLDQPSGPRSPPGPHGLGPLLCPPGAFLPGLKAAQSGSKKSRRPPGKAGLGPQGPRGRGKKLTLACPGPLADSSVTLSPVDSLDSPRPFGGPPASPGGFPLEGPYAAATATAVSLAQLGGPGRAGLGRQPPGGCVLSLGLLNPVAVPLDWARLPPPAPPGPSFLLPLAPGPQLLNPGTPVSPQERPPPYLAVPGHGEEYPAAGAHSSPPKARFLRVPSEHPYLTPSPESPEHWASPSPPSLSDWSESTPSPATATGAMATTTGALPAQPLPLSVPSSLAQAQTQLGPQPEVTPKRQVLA

For `CN1C(=O)C2C=CC(C(O)c3ccccn3)N(N(c3ccccc3)c3ccccc3)C2C1=O` (stereo not given), the composite z-score amounted to 0.733 in [1]; 0.0014 in assay [2]; 0.0276 in assay [3]; 0.0491 in assay [4]; 0.594 in assay [5]; 0.899 in assay [6]. Besides, the composite z-score amounted to 0.622 in assay [7]; 0.613 in assay [9]; 0.245 in [10]; 0.412 in assay [11]; 1.87 in [15]; 0.235 in assay [17]. For the same compound, the figures for the composite z-score in assay [18], in assay [19] and in assay [20] were -0.112, -0.343 and 0.0353, respectively. In addition, the z-score was 0.164 (inactive) in [8]; 1.13 (inactive) in assay [12]; 0.863 (inactive) in assay [13]; 0.491 (inactive) in assay [14]; -0.828 (inactive) in [16].

In the case of `O=C1NC(=O)C2C1C=CC(C(O)c1c(F)cccc1Cl)N2Nc1ccc(Cl)cc1Cl` (stereo not given), the composite z-score is 1.38 in [1]; 1.79 in assay [2]; 0.0389 in assay [3]; 0.424 in assay [4]; 1.29 in assay [5]; 1.37 in assay [6]. In addition, the composite z-score was 1.17 in assay [7]; 1.22 in assay [9]; -0.216 in assay [10]; 0.0621 in assay [11]; 3.2 in [15]; 0.319 in assay [17]. Moreover, the composite z-score in assay [18] is -0.836; in assay [19], 0.53; in assay [20], 0.0069. In addition, the z-score is -1.03 (inactive) in [8]; -20.9 (active) in [12]; -1.98 (inactive) in assay [13]; 1.65 (inactive) in assay [14]; -3.22 (inactive) in assay [16].

Regarding `Cc1ccccc1C(O)C1C=CC2C(=O)N(C)C(=O)C2N1N(c1ccccc1)c1ccccc1` (stereo not given), the composite z-score in [1] was 1.01; in assay [2] it was -0.038; in assay [3], 0.149; in assay [4] it was 0.113; in assay [5], 0.483; in assay [6] it was -0.53. Further, the composite z-score in [7] was -0.878; in [9] it was 0.606; in assay [10], 0.0077; in [11] it was -0.437; in [15], -0.604; in assay [17] it was 0.756. For the same compound, the composite z-score in assay [18] was -0.177; in assay [19], -0.899; in assay [20], 0.409. Also, the z-score in assay [8] was -0.0079 (inactive); in assay [12], 0.787 (inactive); in assay [13], 0.503 (inactive); in assay [14], 0.753 (inactive); in assay [16], -0.717 (inactive).

As for `C=CCC(OC(C)=O)[C@@H]1[C@@H](N(Cc2ccc(-c3cccc(C(F)(F)F)c3)o2)C(=O)c2ccc(-c3ccccc3)cc2)c2cc(OCCCO)ccc2N1C(=O)c1ccc2ccccc2n1` (stereo not given in full), the composite z-score was -0.0375 in [1]; -0.246 in assay [2]; -0.0266 in [3]; 0.306 in assay [4]; 0.0588 in assay [5]; 0.0617 in [6]. Besides, the composite z-score was -0.385 in assay [7]; 0.77 in assay [9]; -0.0237 in assay [10]; -1.08 in [11]; -0.244 in [15]; -0.0063 in assay [17]. The composite z-score in [18] is -0.0955; in assay [19] it was 0.0478; in [20], -0.0656. The z-score in assay [8] was -0.379 (inactive); in assay [12], 0.672 (inactive); in assay [13], 0.789 (inactive); in assay [14], 0.847 (inactive); in assay [16], -0.656 (inactive).

As for `CCOC(=O)C1=C[C@@H](c2ccccc2)N(S(=O)(=O)c2ccc(C)cc2)[C@H]1c1ccccc1Cl`, the composite z-score was -0.508 in [1]; 0.544 in assay [2]; 0.168 in [3]; 1.1 in [4]; 1.5 in assay [5]; 0.264 in assay [6]. In addition, the composite z-score in assay [7] was 0.857; in [9], 0.945; in assay [10], -0.16; in [11], 1.5; in assay [15], 2.8; in assay [17] it was 0.0935. Also, the composite z-score in assay [18] is 0.985; in [19], 1.06; in assay [20], 0.153. For the same compound, the z-score was -3.26 (inactive) in assay [8]; 0.849 (inactive) in assay [12]; 2.19 (inactive) in assay [13]; 2.48 (inactive) in assay [14]; -0.518 (inactive) in assay [16].
